Where “and” joins values, the source holds several entries; their conditions need not be identical. Equal entries are not always repeated. Screen size: about 430,000 compounds; about 2,600 (0.6%) were called active. The sample holds actives, similar compounds and a random draw of the others, so the mix is not that of the screen. Rule as the data show it: active = inhibition mostly above about 37% (no sharp cut-off); inactive = mostly below about 20%.

In this assay the test system is PriA–SSB C-terminal tail interaction (Klebsiella pneumoniae). The experiment in a line: inhibitors of Klebsiella pneumoniae PriA binding to SSB C-terminal tail, primary screen, biochemical, AlphaScreen (AID 1272365).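 As to inhibition: plate controls were negative control peptide for no effect and reference peptide for full effect.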 The note with it: AlphaScreen SSBct-PriA binding, biotinylated peptide; at 33 µM, stronger effect = higher value. On the technique in general: Bead proximity is the source of the signal in Alpha formats.
Turning to `O=C(CNc1ccc2ccccc2c1)NN=Cc1ccc(C(=O)O)cc1`, the inhibition was 13.8% (inactive).

Turning to `O=C(Nc1nccs1)C1CCCN1S(=O)(=O)c1cccc2cccnc12` (configuration not stated), the inhibition was -2.31% (inactive).

For the compound `CCOC(=O)c1sc(=NC(=O)CCCSc2ccc(OC)cc2)n(C)c1C`, the inhibition is 2% (inactive).

For the compound `c1ccc(CN2CCC(N=C3NN=C(c4ccc5c(c4)OCCO5)CS3)CC2)cc1`, the inhibition was 49.7% (active).

On to `COc1cccc2c1C(=O)c1c(O)c3c(c(O)c1C2=O)CC(O)(C(C)=NNC(=O)c1ccc(Cl)c(Cl)c1)CC3OC1CC(N)C(O)C(C)O1` (configuration not stated), for which the inhibition was 57.5% (active).

As to `Clc1ccc(CN2CCCCCC2)cc1Cl`, the inhibition was -4.06% (inactive).

`COc1ccc(-n2nnc(C(=O)OCc3ccccc3C)c2C)cc1`: the inhibition was -5% (inactive).

As to `CC(=NNC(=O)C(c1ccncc1)N1CCOCC1)c1ccc(Br)cc1` (configuration not stated), the inhibition was 1.79% (inactive).

For `Cc1cc(C)c2c(n1)nn1c(NCc3ccc(Cl)cc3Cl)cc(C)nc21`, the inhibition is -9% (inactive).

`O=C(NCC(c1ccco1)N1CCc2ccccc21)C(=O)Nc1ccccc1[N+](=O)[O-]` (configuration not stated): the inhibition was 42% (active).

Consider `C/C(=N\Nc1ccc(S(N)(=O)=O)cc1[N+](=O)[O-])c1cccs1`, for which the inhibition entry was “inactive”.

With `Cc1cc(-c2nnc(NC(=O)C(C)C)o2)nn1C`, the inhibition was -2% (inactive).

`O=C(O)C(NC(=O)c1ccc(Cl)cc1)=C(Cl)Cl`: the inhibition is -6% (inactive).

Regarding `Cc1ccc2c(Cl)c(C(=O)NCCCn3ccnc3)sc2c1`, the inhibition is 9.4% (inactive).

As to `FC(F)Sc1ccc(-c2csc(Nc3ccccc3)n2)cc1`, the inhibition is -4% (inactive).

As to `O=C(CN1CC(=O)Oc2ccccc21)OCC(=O)c1ccc(Cl)c(Cl)c1`, the inhibition was 93.6% (active).

Consider `Cc1ccccc1NC(=O)CSc1ccc2nnc(-c3ccccn3)n2n1`, for which the inhibition was -4.51% (inactive).

Turning to `CN1CCCc2cc(CCNC(=O)c3ccc(Br)cc3)ccc21`, the inhibition was 18% (inactive) and -16% (inactive).

As to `COc1ccc(C)cc1NC(=O)CSc1ncc(-c2ccccc2)n1C`, the inhibition is -3% (inactive).

With `Cc1noc(CNC(=O)NCc2cccs2)n1`, the inhibition is -6% (inactive).

Regarding `CC(C)C(=NNc1ccccc1[N+](=O)[O-])c1ccccc1`, the inhibition was 64.3% (active).

With `COc1cc(NS(=O)(=O)c2ccc(NC(=O)c3cc4c(ccc5ccccc54)oc3=O)cc2)ncn1`, the inhibition is -16% (inactive).

As to `Cn1cc(NC(=O)N2CCc3ccccc3C2)c2ccccc21`, the inhibition was -3% (inactive).

Consider `CCN(CC)c1ccc(C=NNS(=O)(=O)c2cccc([N+](=O)[O-])c2)cc1`, for which the inhibition is 46.5% (active).

In the case of `CN(C)c1ccc(C=NN=C2NC(=O)/C(=C/c3ccc([N+](=O)[O-])cc3)S2)cc1`, the inhibition is -15.2% (inactive).

With `O=C(Nc1nc2c(s1)C(=O)NCCC2)c1ccc2noc(-c3ccccc3)c2c1`, the inhibition is -3% (inactive).

As for `Cc1cc(N2CCC(NC(=O)c3ccc4ncsc4c3)CC2)n[nH]1`, the inhibition is -7% (inactive).

In the case of `Cc1oc2ccc(OCc3ccccc3)cc2c1C(=O)NCc1ccco1`, the inhibition was -4% (inactive).

As for `CCOc1ccc(S(=O)(=O)NCCCn2nc(-c3ccncc3)ccc2=O)cc1`, the inhibition was -20% (inactive).

For the compound `COc1cc(OC)c(OC)cc1/C=C1/C(=O)NC(=N)N1C`, the inhibition is -14.1% (inactive).

`O=C(C[C@@H]1C/C=C/CC[C@H](Cc2ccc(F)cc2)C(=O)OC[C@@H](Cc2ccccc2)NC1=O)NCCO`: the inhibition is -9.28% (inactive).

In the case of `CN1CCC(=O)N([C@H](CO)Cc2ccccc2)CC1`, the inhibition is -2.41% (inactive).

For the compound `COc1ccc(OC)c2sc(N(CCCN3CCOCC3)C(=O)c3cc(C)no3)nc12`, the inhibition is 3% (inactive).

Consider `COc1c2ccc(C(=O)NCC3CCCN3c3nc4ccccc4o3)cc2nn1C` (configuration not stated), for which the inhibition is -11% (inactive).

`O=C(C[C@H]1C/C=C/CCCC(=O)OC[C@H]2CCCN2C1=O)NCCO`: the inhibition was -5.28% (inactive).

Take `Cc1ccc(NC(=O)C(=O)NCC(c2ccc(F)cc2)N2CCN(C)CC2)cc1Cl` (configuration not stated): the inhibition is -4% (inactive).

In the case of `O=C(NCCc1ccoc1)C(=O)Nc1ccc(F)cc1F`, the inhibition was 8% (inactive).

As to `O=C(c1ccc(Cl)s1)N(Cc1nnc(-c2ccccc2Cl)o1)C1CC1`, the inhibition was -3.73% (inactive).

As for `O=C(NCC1(c2ccsc2)CCCC1)Nc1cccs1`, the inhibition is 53% (active).

Regarding `COc1cc(NC(=O)CSc2nccn3nc(-c4ccc(Cl)cc4)cc23)cc(OC)c1`, the inhibition is 3% (inactive).

With `Oc1ccc(CN2CCCCCC2)c2cccnc12`, the inhibition is 124% (active).

For the compound `CNC(=O)NC(=O)C(C)N1CCN(C/C=C/c2ccccc2)CC1` (configuration not stated), the inhibition is 7.15% (inactive).

Consider `O=C(Nc1ccccc1-c1ccc(=O)[nH]n1)c1ccncc1`, for which the inhibition is -12% (inactive).

With `Cc1ccc(OCC(=O)Oc2ccccc2[N+](=O)[O-])cc1`, the inhibition was -0.19% (inactive).

As to `COCCCNC(=O)C(=O)Nc1ccc(Cl)cn1`, the inhibition was -18% (inactive).

As for `CSc1ccccc1NC(=O)C(=O)NCCC(O)c1ccc2c(c1)OCO2` (configuration not stated), the inhibition is 13% (inactive).

`O=C(NCCc1ccc(N2CCCC2)cc1)c1ccco1`: the inhibition is -19% (inactive).

With `COc1ccc(C)cc1NC(=O)Cc1cc(=O)[nH]c(SCc2ccc(F)cc2)n1`, the inhibition was -4% (inactive).

For the compound `Cc1cc(C(=O)NCC2CCCN2c2ccccc2)no1` (configuration not stated), the inhibition was 0% (inactive).

Regarding `Cc1nnc(NC(=O)CSc2nnc(-c3ccccc3C)o2)s1`, the inhibition is 11% (inactive).

`O=C(c1cc(Cl)cc(Cl)c1)N1CCC(=O)N(C(COCc2ccccc2)Cc2ccccc2)CC1` (configuration not stated): the inhibition is 44.6% (active).

For the compound `CN(C)CCCN(C(=O)c1ccc(S(=O)(=O)N2CCCc3ccccc32)cc1)c1nc2ccc(F)cc2s1`, the inhibition is 42% (active).

As to `O=C(CSc1ccc(-c2cccnc2)nn1)NCCc1ccccc1`, the inhibition is -2% (inactive).

For the compound `O=C(Nc1nnc(C2CC2)s1)c1ccccn1`, the inhibition is 90.3% (active).

Turning to `O=C(Cc1ccc(F)cc1)NCCn1nc(C(F)(F)F)c2c1CCCC2`, the inhibition is 10% (inactive).

Regarding `Cc1c(NC(=O)COc2cccc(OCCC(C)C)c2)c(=O)n(-c2ccccc2)n1C`, the inhibition is -3% (inactive).

As to `CCCN(CCC)C(=O)Cn1c(=O)c2ccccc2n2c(=S)sc(-c3cccc(C)c3)c12`, the inhibition was 7% (inactive).

With `N#CC1=C(N)Oc2c(sc3ccccc23)C1c1ccco1` (configuration not stated), the inhibition was 2.22% (inactive).

With `Cc1cc(-c2nnc(NC(=O)Cc3ccccc3)o2)n(C)n1`, the inhibition is 14% (inactive).

As for `Cc1c(S(=O)(=O)CCNC(=O)NCc2cccs2)c2ccccc2n1C`, the inhibition was -1% (inactive).

In the case of `COc1ccccc1-c1nnc2n1N=C(c1ccc(Br)cc1)CS2`, the inhibition was -20% (inactive).

For the compound `Cc1ccc(NS(=O)(=O)c2ccc(N/N=C/c3ccccc3OCC(=O)O)c([N+](=O)[O-])c2)c(C)c1`, the inhibition result is “active”.

In general, inhibition refers to the relative decrease from the control value, in per cent.

The record behind these values is PubChem BioAssay AID1272365 (Small Molecule Screening Facility, UW Madison, 2018).
